# In PubChem BioAssay AID1578 (Sanford-Burnham Center for Chemical Genomics, 2009):
# The campaign covered roughly 290,000 compounds. About 3,000 (1%) were called active. Only a selection was taken, and actives are over-represented in it overall. Values without a mark were called inactive. Rule as the data show it: active = inhibition mostly above about 36% (no sharp cut-off); inactive = mostly below about 34%.
# Test: inhibition of NOD1-driven NF-kB reporter – cell-based, luminescence, uHTS, primary screen (AID 1578);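 also: HEK-293T reporter cells stimulated with the NOD1 agonist gamma-tri-DAP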
# Details: NOD1-driven NF-kB luciferase reporter cells, at 4 µM, hits give high values
row,SMILES,inhibition
1,Cc1oc(-c2cccs2)nc1CS(=O)CC(=O)NCc1ccc2c(c1)OCO2 (stereo not drawn),1.1%
2,Cc1cc(C(=O)CN2C(=O)C(=O)N(Cc3ccccc3)C2=O)c(C)n1CC1COc2ccccc2O1 (stereo not drawn),27.8%
3,CC1=NNC(=O)/C1=C\c1cn(-c2ccccc2)nc1-c1ccc(F)cc1,-39.1%
4,CC(=O)Nc1ccc(N=Cc2c(O)c(C(=O)Nc3ccccc3)cc3ccccc23)cc1,39.6%
5,Cc1noc2ncnc(N3CCCC3)c12,-13.8%
6,Cc1cc(C)cc(N(C(C)C(=O)NCCC2=CCCCC2)S(C)(=O)=O)c1 (stereo not drawn),15%
7,O=C(Nc1nc(-c2ccc(-c3ccccc3)cc2)cs1)c1cc([N+](=O)[O-])ccc1N1CCOCC1,-31.8%
8,CC1CCCN(S(=O)(=O)c2ccc(NC(=O)Cn3nnc(-c4ccccc4F)n3)cc2)C1 (stereo not drawn),-31.2%
9,COCCCNC(=O)CCN1C(=O)COc2ccccc21,9.8%
10,N=c1c2c(n(Cc3ccc(Br)cc3)c3c1CCC3)CCCC2,39%
11,CCCCCc1ccc(-c2ccc(/C=C/C(N)=O)cc2)nc1,-38.2%
12,CCN1/C(=C/C=C/C=C/c2sc3ccccc3[n+]2CC)Sc2ccccc21,66.1%
13,CC(=O)NNC(=O)CCn1c2c(c3ccccc31)CCCC2,-2%
14,CCOC(=O)CSc1nc(-c2ccccc2)cc(C(F)(F)F)n1,-48.1%
15,CC1C=CCC2C(=O)N(c3cccc(C(=O)Nc4ccc(Br)cc4)c3)C(=O)C12 (stereo not drawn),-16.6%
16,CCN(CC)C(=S)SC1CCCCN(C(=O)c2ccc(F)cc2)C1=O (stereo not drawn),-8%
17,Cc1ccc(S(=O)(=O)CNC(=O)c2ccccc2)cc1,-6.8%
18,CCc1ccc2oc(C(=O)NCCc3ccc(S(N)(=O)=O)cc3)cc(=O)c2c1,-0.9%
19,Cc1ccc(CS(=O)(=O)CCC(=O)NCCC(C)C)cc1,-16.6%
20,Cc1cccc(C)c1NC(=O)c1ccc(-c2ccc(Cl)cc2Cl)o1,73.6% (active)
21,C#CC(=O)N(c1ccc(OC)c(OC)c1)C(C(=O)NC1CCCC1)c1cccs1 (stereo not drawn),79.9% (active)

row,SMILES,inhibition
1,COc1cc(/C=N/n2c(C)nc3ccccc3c2=O)cc(OC)c1O,-6.8%
2,O=C(N/N=C/c1ccc(OCC(=O)N2CCOCC2)cc1)c1ccccc1Cl,-15.5%
3,O=C(CCS(=O)(=O)c1ccccc1)Nc1nncs1,3.3%
4,c1ccc(-c2ccc(-c3ccccn3)nn2)nc1,27.1%
5,Cc1ccccc1C(CC(=O)c1cccs1)C(C#N)C#N (stereo not drawn),85.2% (active)
6,Cc1ccc(S(=O)(=O)N2CCN(c3ccnc4cc(Cl)ccc34)CC2)cc1,16.3%
7,Cc1ccc(S(=O)(=O)c2nc(S(C)(=O)=O)sc2N2CCCC2)cc1,-19.8%
8,O=C(Nc1nccs1)c1cn2ccccc2n1,22.8%
9,O=C(Nc1ccncc1)c1c(F)c(F)c(F)c(F)c1F,11%
10,Cn1nnnc1N=N/C(=N/Nc1ccccc1)c1ccccc1,-8.4%
11,O=C(NC1CCCC1)c1ncn[nH]1,-17.9%
12,C=CCn1c(O)c(CN2CCCCC2)c(C)c(C#N)c1=O,-25.8%
13,CC(=O)N1CN(Cc2ccccn2)Cc2c1sc1c2CCCC1,-11.9%
14,O=S(=O)(c1ccc(S(=O)(=O)N2CCC(O)CC2)cc1)N1CCCC1,29.3%
15,O=C(NCCc1ccccc1)C(=O)NCC1OCCN1S(=O)(=O)c1ccc(Cl)cc1 (stereo not drawn),-1.1%
16,CC(C)(C)c1ccc(Cn2c(=O)cnc3ccccc32)cc1,48.9% (active)
17,COc1ccc(-c2noc(N3CCC(C(=O)NCCCN4CC(C)CC(C)C4)CC3)n2)cc1 (stereo not drawn),-3.9%
18,CCOC(=O)Cc1nnc(NC(=O)CSc2nnc3c(n2)[nH]c2ccccc23)s1,19%
19,CC(=O)N(C(C)=O)c1ncnc2c1c(-c1ccc(Cl)cc1)nn2C(C)(C)C,71.2% (active)
20,Cc1ccc(-c2noc(CCC(=O)NCc3ccco3)n2)cc1,-0.8%
21,CCOc1ccc(S(=O)(=O)NCCSCc2ccco2)cc1,3.8%

row,SMILES,inhibition
1,Cc1nc2ccc(NC(=O)c3ccc(S(=O)(=O)N(C)C)cc3)cc2s1,-37.4%
2,O=C(CCc1nnc(CCC2CCCCC2)o1)NCCc1ccccn1,-21.2%
3,C=CCOc1ccccc1CN(C(=O)CCl)c1ccc2c(c1)OCO2,64.3% (active)
4,COc1cc(/C=C(\C#N)c2nc3ccccc3[nH]2)cc(OC)c1O,6.4%
5,O=C(C(=O)N1CCOCC1)c1cn(CCOc2ccccc2)c2ccccc12,1%
6,CC1Cc2ccccc2N1c1ncnc(N)c1[N+](=O)[O-] (stereo not drawn),96.2% (active)
7,COc1ccc(NC(=O)c2ccc(C(=O)c3ccccc3)o2)cc1,-21.8%
8,Cc1cc(Cl)ccc1OC(C)C(=O)Nc1ccc(C(=O)Nc2ccccc2C(=O)O)cc1 (stereo not drawn),82.7% (active)
9,COc1ccc(-c2nnc(-c3cccnc3)o2)cc1OC,-21.1%
10,Cc1cc(NC(=O)CCC(=O)N(CC(=O)NC2CCCC2)c2cccc(F)c2)no1,-29.1%
11,COc1cc(C(C(=O)NC2CCCCC2)N(Cc2ccco2)C(=O)c2cnccn2)cc(OC)c1OC (stereo not drawn),-34.1%
12,Fc1ccccc1/C=C1\CCCC2=C1Nc1ncnn1C2c1ccccc1F (stereo not drawn),91% (active)
13,O=C1CSC(c2cn(-c3ccccc3)nc2-c2ccccc2)N1Cc1ccco1 (stereo not drawn),51.6% (active)
14,O=C(CCCn1cnc2ccccc2c1=O)Nc1ccccc1F,-9.5%
15,Cc1ccc(CC(=O)NCc2ccc(Cl)cc2)cc1,-57.8%
16,NC(CCC(=O)O)C12CC3CC(CC(C3)C1)C2 (stereo not drawn),-26.1%
17,CCCCn1c(=O)[nH]c(=O)c2c1nc(CN1C(=O)c3ccccc3S1(=O)=O)n2CCC,-23.3%
18,Nc1c(Cl)ncnc1N/N=C/c1ccc(O)cc1,-9%
19,O=C(C/C=N/OCc1ccc(Cl)cc1Cl)c1ccc(Cl)cc1,19.3%
20,Cc1ccc(CNC(=O)C2CCN(S(=O)(=O)c3ccc(Br)s3)CC2)cc1,16%
21,C/C(=N\N(c1ccccc1)c1ccccc1)c1ccco1,-19.4%
